Results filed as inconclusive are left out. Some of the results follow. Activity calls are given as the source filed them. Unless noted, calls follow the shape of the dose curve; as a rule, active = well fitted curve in the direction sought with a large enough effect; inconclusive = small, poorly fitted or top-dose-only effect, or another doubt; inactive = no such curve, though single readings can be large; an effect the other way counts as inactive or inconclusive.
Experiments:
[1] = molecular target: Calcium and integrin-binding protein 1 (Homo sapiens) (UniProt Q99828); experiment: Primary qHTS for Identification of Calcium Integrin Binding Protein 1 (CIB1) Competitor (AID 1508620);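 also: GST tagged CIB1 binding a fluorescein labelled alphaIIb integrin peptide tracer; top concentration of the series differs between compounds; % is scaled to controls: 0 for no effect and ±100 for the full control effect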
In short: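 CIB1-GST (1 uM final) and compound incubated 15 min at room temperature before adding FITC-alphaIIb peptide tracer (100 nM final). Competition for binding read by fluorescence polarization (ex 480, em 540) after another 15 min at room temperature.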

[2] = molecular target: Rap guanine nucleotide exchange factor 3 (Homo sapiens) (UniProt O95398); experiment: Confirmatory qHTS for antagonist of cAMP-regulated guanine nucleotide exchange factor 3 (EPAC1) (AID 1645880);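 also: plate controls were DMSO only for no effect and full effect of the ATA control for full effect; nearly all actives have a fitted effect of over 55% in size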
In short: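 Nucleotide exchange uses 100 nM EPAC1, 250 nM RAP1B-BODIPY-GDP and 50 uM GDP, with compounds in a concentration-titration series. After 5 min at room temperature, fluorescence (480 nm ex/540 nm em) is read every 5 min for 30 min. Data are normalized to control ATA and DMSO.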

[3] = molecular target: Rap guanine nucleotide exchange factor 3 (Homo sapiens) (UniProt O95398); experiment: Confirmatory qHTS for agonist of cAMP-regulated guanine nucleotide exchange factor 3 (EPAC1) (AID 1645881);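 also: EPAC1 catalysed release of BODIPY-GDP from Rap1B seen as fluorescence loss; 100% = effect of cAMP agonist control; nearly all actives have a fitted effect of over 75% in size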
[4] = molecular target: Rap guanine nucleotide exchange factor 4 (Homo sapiens) (UniProt Q8WZA2); experiment: Confirmatory qHTS for agonist of cAMP-regulated guanine nucleotide exchange factor 4 (EPAC2) (AID 1645884);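 also: nucleotide exchange releases bodipy-GDP from Rap1 and this lowers its fluorescence; % is scaled to controls: 0 for no effect and ±100 for the full control effect; nearly all actives have a fitted effect of over 65% in size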
[5] = molecular target: Rap guanine nucleotide exchange factor 4 (Homo sapiens) (UniProt Q8WZA2); experiment: Confirmatory qHTS for antagonist of cAMP-regulated guanine nucleotide exchange factor 4 (EPAC2) (AID 1645885); also: nearly all actives have a fitted effect of over 25% in size
[6] = AP1 Signaling Pathway (AID 357; active = well fitted curve in either direction with a large enough effect, not every such curve was filed as active;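 also: ME-180 reporter cells stimulated with EGF at its EC50 level; % is scaled to controls: 0 for no effect and ±100 for the full control effect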); details: ME-180 AP-1-bla reporter, EGF-induced, beta-lactamase ratio, 5 h; at 7.69 µM (top of the series) unless noted
In short: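 Read-out was the 460nm/530nm emission ratio (excitation 405nm) after CCF4 loading for 2.5 hours at room temperature. Cells carried an AP-1-driven beta-lactamase reporter, were stimulated with EC50 EGF plus compound for 5 hours, and AC50 values came from titrations.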

[7] = NFAT Signaling Pathway (AID 444; active = well fitted curve in either direction with a large enough effect, not every such curve was filed as active;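 also: carbachol stimulus at about its EC50 of 1 µM final; % is scaled to controls: 0 for no effect and ±100 for the full control effect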); details: Jurkat NFAT-bla M1, carbachol, beta-lactamase ratio, 5 h; at 7.69 µM (top of the series) unless noted
In short: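 Read-out: CCF4 FRET ratio (460 nm/530 nm) after 1 h RT dye loading, used for %activity and AC50 from titration series. Cells: Jurkat NFAT-β-lactamase/M1 line, treated with compound plus 1 uM carbachol for 5 h, 37 °C.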

[8] = Stat Signaling Pathway (AID 446; active = well fitted curve in either direction with a large enough effect, not every such curve was filed as active;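 also: ME-180 cervical cancer cells given 40 pM IL-6 alongside compound; SIE-controlled beta-lactamase reporter measured as 460/530 nm FRET emission ratio; % is scaled to controls: 0 for no effect and ±100 for the full control effect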); details: ME-180 SIE beta-lactamase reporter, IL-6 stimulated, 5 h; at 7.69 µM (top of the series) unless noted
In short: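 ME-180 cells carrying a SIE-driven beta-lactamase reporter are stimulated with 40 pM IL-6 for 5 h at 37C in the presence of compound. The 460/530 nm FRET substrate ratio is read after 2.5 h at RT. Data are normalised to 300 pM IL-6 and to 125 nM JAK inhibitor controls.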

[9] = molecular target: Glucocorticoid receptor (Homo sapiens) (UniProt P04150); experiment: GR-GFP Redistribution (AID 450;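 active = compounds whose dose series gives a full or clear partial fitted curve of increased nuclear translocation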; also: potency is read from the fitted curve at half-maximal effect); details: U2OS GR-GFP nuclear translocation, laser cytometry, 2 h
[10] = molecular target: Glutathione peroxidase 1 (Homo sapiens) (UniProt P07203); experiment: Primary qHTS Assay for Inhibitors of Recombinant Selenoprotein Glutathione Peroxidase 1 (GPX1) (AID 1845191); also: % is scaled to controls: 0 for no effect and ±100 for the full control effect; nearly all actives have a fitted effect of over 65% in size
In short: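 10 nM GPX1 + cpd, 30 min RT; start w/ 1 mM GSH, 0.5 mM cumene hydroperoxide, 0.5 mM NADPH, 100 nM GR, 0.01% BSA; buffer 50 mM Tris-HCl pH 7.5, 2 mM EDTA, 150 mM NaCl; Fl 340/450, 0 & 15 min.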

[11] = molecular target: Mitogen-activated protein kinase 10 (Mus musculus) (UniProt Q61831); experiment: JNK3 AlphaScreen Assay (AID 530; active = well fitted curve in either direction with a large enough effect, not every such curve was filed as active)
In short: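 Room-temperature AlphaScreen kinase assay; pre-activated HepG2 lysate as JNK3 source, biotin-GST-cJun(1-79) substrate, 10 uM ATP, compound 15 min preincubation.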

[12] = molecular target: Cytochrome P450 3A4 (Homo sapiens) (UniProt P08684); experiment: qHTS Assay for Inhibitors and Substrates of Cytochrome P450 3A4 (AID 884); also: % is scaled to controls: 0 for no effect and ±100 for the full control effect; nearly all actives have a fitted effect of over 50% in size
In short: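 20 nM human CYP3A4 with 25 uM Luciferin-PPXE (at KM) in 200 mM KPO4, preincubated 10 min with compound; NADPH regeneration started a 60 min RT reaction. Luciferin detected by luminescence, normalized to 57 uM ketoconazole as full inhibition.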

[13] = molecular target: Tyrosyl-DNA phosphodiesterase 1 (Homo sapiens) (UniProt Q9NUW8); experiment: Confirmation Assay for Inhibitors of Tyrosyl-DNA Phosphodiesterase (TDP1) (AID 489007); details: recombinant human TDP1 enzymatic activity, dose-response; also: potency is read from the fitted curve at half-maximal effect; nearly all actives have a fitted effect of over 40% in size
In short: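 Recombinant E. coli-expressed Tdp1 (1 nM final) was preincubated with compounds 15 min at room temperature, then reacted 5 min with 15 nM 5'-biotin/3'-phosphotyrosine-FITC DNA substrate; cleavage read as loss of AlphaScreen signal (10 ug/ml beads, 10 min).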

[14] = molecular target: DNA repair nuclease/redox regulator APEX1 (Homo sapiens) (UniProt P27695); experiment: Confirmation qHTS Assay for Inhibitors of the Human Apurinic/apyrimidinic Endonuclease 1 (APE1) (AID 2572); details: purified APE1, fluorogenic abasic-site DNA cleavage; also: potency is read from the fitted curve at half-maximal effect; nearly all actives have a fitted effect of over 30% in size
In short: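 15 min RT compound–APE1 preincubation → add 50 nM final THF-abasic TAMRA/BHQ-2 dsDNA → immediate kinetic read, 3 × 60 s, Ex 525/Em 598 → Δ fluorescence (read 3 − read 1).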

[15] = molecular target: Lethal(3)malignant brain tumor-like protein 1 (Homo sapiens) (UniProt Q9Y468); experiment: qHTS Assay for the Inhibitors of L3MBTL1: Hit Validation (AID 540279); details: L3MBTL1 methyl-lysine binding inhibition, biochemical qHTS; also: potency is read from the fitted curve at half-maximal effect; nearly all actives have a fitted effect of over 70% in size
In short: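 AlphaScreen displacement: 50 nM L3MBTL1 bound to 75 nM biotin-H3K9me1 peptide for 30 min, compound added for 30 min at room temperature, then beads at 10 ug/mL final for 30 min in the dark. Cefsulodin titration served as intraplate control.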

[16] = qHTS Assay for the Inhibitors of L3MBTL1: Hit Validationin AlphaScreen Counterscreen (AID 602224); also: 0% is about no effect
In short: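 Using a biotin-His6 bridge (1 nM) between streptavidin donor and Ni-chelate acceptor beads at 10 ug/mL each, hit compounds were checked for assay-technology artifacts; activity here flags false positives from the primary screen.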

[17] = molecular target: Phosphoglycerate kinase, glycosomal (Trypanosoma brucei brucei) (UniProt P07378); experiment: qHTS for inhibitors of Phosphogylcerate Kinase: Hit Validation Screen (AID 686980); details: TbPGK coupled GAPDH assay, Kinase-Glo luminescence; also: potency is read from the fitted curve at half-maximal effect; nearly all actives have a fitted effect of over 65% in size
In short: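 Luminescent ATP detection (Kinase-Glo Plus) follows a 60-minute room-temperature incubation, with wells lacking PGK as controls. Buffer: 100 mM TEA (pH 7.6), 5 mM MgCl2, 0.01% Tween-20. Coupling enzyme GAPDH (100 nM final) supplies unstable 1,3-BPG in-well.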

[18] = molecular target: DNA polymerase iota (Homo sapiens) (UniProt Q9UNA4); experiment: qHTS for Inhibitors of Polymerase Iota: Confirmatory Assay for Cherry-picked Compounds (AID 720496); details: Pol iota primer extension, TAMRA/BHQ fluorescence; also: potency is read from the fitted curve at half-maximal effect
In short: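 Human Pol iota (10 nM) was preincubated 15 min at room temperature with compound, then started with 50 nM TAMRA/BHQ-2 quenched primer-template substrate. Fluorescence (ex 525/em 598 nm) was read at 0 and 10 min.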

[19] = molecular target: Bifunctional 3'-5' exonuclease/ATP-dependent helicase WRN (Homo sapiens) (UniProt Q14191); experiment: qHTS for Inhibitors of WRN Helicase: Confirmatory Assay for Cherry-picked Compounds. (AID 720497); details: WRN helicase DNA unwinding, fluorescence kinetic; also: potency is read from the fitted curve at half-maximal effect; nearly all actives have a fitted effect of over 65% in size
In short: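 WRN (20 nM) was preincubated 15 min at RT with compound, then started with 100 nM forked duplex oligonucleotide and 2 mM ATP. Unwinding was read kinetically by red fluorescence (ex 525/em 598 nm), normalized to enzyme-free and uninhibited controls.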

[20] = qHTS for Inhibitors of WRN Helicase: Thiazole Orange DNA Binding Counterscreen (AID 720499);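 also: drop in dye fluorescence marks compound binding to DNA; % is scaled to controls: 0 for no effect and ±100 for the full control effect; nearly all actives have a fitted effect of over 60% in size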
In short: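 Thiazole orange displacement counterscreen: compounds added to 50 nM unlabeled DNA with 100 nM ThO. Fluorescence (ex 480, em 530 nm) read after 15 min at room temperature; activity flags nonspecific DNA binding.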

[21] = molecular target: DNA polymerase kappa (Homo sapiens) (UniProt Q9UBT6); experiment: qHTS for Inhibitors of Polymerase Kappa: Confirmatory Assay for Cherry-picked Compounds (AID 720501); details: purified Pol-kappa, fluorescent strand-displacement substrate; also: potency is read from the fitted curve at half-maximal effect
In short: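 Strand-displacement fluorescence read-out: TAMRA reporter released from a BHQ-2-quenched template, measured at 525/598 nm over a 10 min kinetic window. Substrate was 50 nM final; enzyme was 10 nM Pol-kappa, preincubated 15 min at room temperature with compound.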

[22] = molecular target: DNA polymerase eta (Homo sapiens) (UniProt Q9Y253); experiment: qHTS for Inhibitors of Polymerase Eta: Confirmatory Assay for Cherry-picked Compounds (AID 720502); details: Pol eta primer extension, TAMRA/BHQ fluorescence, 10 min; also: potency is read from the fitted curve at half-maximal effect
In short: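 Enzyme at 10 nM is mixed with pin-transferred compound and left 15 min at room temperature. Substrate (50 nM final) is then added, and plates are read at 0 min and after 10 min.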

[23] = molecular target: RecQ-like DNA helicase BLM (Homo sapiens) (UniProt P54132); experiment: qHTS for Inhibitors of WRN Helicase: BLM Helicase Counterscreen for WRN Inhibitors (AID 720503); details: Recombinant BLM helicase DNA unwinding, red fluorescence; also: potency is read from the fitted curve at half-maximal effect; nearly all actives have a fitted effect of over 60% in size
In short: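 BLM at 1 nM was preincubated with compound for 15 min at room temperature in 25 mM Tris-HCl pH 8.0, 50 mM NaCl, 2 mM MgCl2, 1 mM DTT and 0.01% Tween-20. Unwinding was started with 100 nM DNA and 2 mM ATP (final). Fluorescence (ex 525/em 598 nm) was read twice, 15 min apart, and normalized to enzyme-free and DMSO controls.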

Chain of Calcium and integrin-binding protein 1 (Homo sapiens) (Q99828 whole entry, looked up): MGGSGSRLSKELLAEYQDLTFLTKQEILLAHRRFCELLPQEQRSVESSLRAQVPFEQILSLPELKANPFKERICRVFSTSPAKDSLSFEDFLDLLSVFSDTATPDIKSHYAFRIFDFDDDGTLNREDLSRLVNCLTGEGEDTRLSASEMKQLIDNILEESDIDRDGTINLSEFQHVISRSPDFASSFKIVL
Chain of Rap guanine nucleotide exchange factor 4 (Homo sapiens) (Q8WZA2 whole entry, looked up): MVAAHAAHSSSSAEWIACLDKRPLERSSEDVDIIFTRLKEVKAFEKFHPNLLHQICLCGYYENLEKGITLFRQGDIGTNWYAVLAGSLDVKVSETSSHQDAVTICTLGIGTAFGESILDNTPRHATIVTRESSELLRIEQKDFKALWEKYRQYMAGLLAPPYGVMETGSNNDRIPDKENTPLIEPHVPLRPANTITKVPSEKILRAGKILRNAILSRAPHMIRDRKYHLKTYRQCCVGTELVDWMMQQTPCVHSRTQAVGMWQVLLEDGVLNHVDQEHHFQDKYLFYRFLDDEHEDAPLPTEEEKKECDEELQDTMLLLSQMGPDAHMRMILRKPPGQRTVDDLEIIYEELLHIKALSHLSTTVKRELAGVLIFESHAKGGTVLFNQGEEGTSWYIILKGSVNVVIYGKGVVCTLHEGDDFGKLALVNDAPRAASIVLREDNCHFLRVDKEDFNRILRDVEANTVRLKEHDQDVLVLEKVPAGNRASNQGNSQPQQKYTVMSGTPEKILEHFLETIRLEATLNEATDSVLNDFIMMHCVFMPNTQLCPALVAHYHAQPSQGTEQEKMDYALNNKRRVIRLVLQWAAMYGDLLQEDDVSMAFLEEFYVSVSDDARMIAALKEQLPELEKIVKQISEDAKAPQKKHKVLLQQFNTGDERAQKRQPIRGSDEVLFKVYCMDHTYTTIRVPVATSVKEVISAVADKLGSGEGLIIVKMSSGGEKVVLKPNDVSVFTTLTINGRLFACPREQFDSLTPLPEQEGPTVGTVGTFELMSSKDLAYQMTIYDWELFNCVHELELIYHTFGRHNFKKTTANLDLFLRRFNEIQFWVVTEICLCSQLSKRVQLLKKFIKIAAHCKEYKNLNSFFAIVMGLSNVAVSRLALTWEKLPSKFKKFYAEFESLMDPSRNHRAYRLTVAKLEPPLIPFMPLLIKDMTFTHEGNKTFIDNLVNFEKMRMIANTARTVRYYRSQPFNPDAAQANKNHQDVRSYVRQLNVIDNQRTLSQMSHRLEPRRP
Chain of Rap guanine nucleotide exchange factor 3 (Homo sapiens) (O95398 whole entry, looked up): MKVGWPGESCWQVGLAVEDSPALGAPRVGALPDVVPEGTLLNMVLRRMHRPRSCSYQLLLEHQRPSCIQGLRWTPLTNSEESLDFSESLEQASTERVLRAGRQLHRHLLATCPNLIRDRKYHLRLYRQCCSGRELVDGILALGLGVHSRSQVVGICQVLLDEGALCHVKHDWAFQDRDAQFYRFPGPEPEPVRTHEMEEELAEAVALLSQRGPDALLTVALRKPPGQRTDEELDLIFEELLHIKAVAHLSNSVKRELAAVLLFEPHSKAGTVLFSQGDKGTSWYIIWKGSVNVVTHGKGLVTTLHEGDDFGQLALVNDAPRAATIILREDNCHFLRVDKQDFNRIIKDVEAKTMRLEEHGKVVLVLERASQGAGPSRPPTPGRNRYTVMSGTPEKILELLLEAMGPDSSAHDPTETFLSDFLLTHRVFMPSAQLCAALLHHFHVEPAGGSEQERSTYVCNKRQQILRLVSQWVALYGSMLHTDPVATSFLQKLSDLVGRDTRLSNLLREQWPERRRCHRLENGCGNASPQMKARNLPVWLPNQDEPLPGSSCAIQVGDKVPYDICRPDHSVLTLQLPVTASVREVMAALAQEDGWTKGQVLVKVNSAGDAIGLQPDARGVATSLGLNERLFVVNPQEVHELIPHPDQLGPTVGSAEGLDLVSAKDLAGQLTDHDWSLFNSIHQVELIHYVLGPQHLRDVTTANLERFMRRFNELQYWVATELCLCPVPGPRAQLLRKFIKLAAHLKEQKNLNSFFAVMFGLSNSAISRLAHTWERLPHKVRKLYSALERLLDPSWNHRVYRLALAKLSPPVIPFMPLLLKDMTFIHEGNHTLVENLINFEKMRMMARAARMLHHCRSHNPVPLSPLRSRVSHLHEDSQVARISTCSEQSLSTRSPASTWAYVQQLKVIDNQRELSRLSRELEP
Chain of Tyrosyl-DNA phosphodiesterase 1 (Homo sapiens) (Q9NUW8 whole entry, looked up): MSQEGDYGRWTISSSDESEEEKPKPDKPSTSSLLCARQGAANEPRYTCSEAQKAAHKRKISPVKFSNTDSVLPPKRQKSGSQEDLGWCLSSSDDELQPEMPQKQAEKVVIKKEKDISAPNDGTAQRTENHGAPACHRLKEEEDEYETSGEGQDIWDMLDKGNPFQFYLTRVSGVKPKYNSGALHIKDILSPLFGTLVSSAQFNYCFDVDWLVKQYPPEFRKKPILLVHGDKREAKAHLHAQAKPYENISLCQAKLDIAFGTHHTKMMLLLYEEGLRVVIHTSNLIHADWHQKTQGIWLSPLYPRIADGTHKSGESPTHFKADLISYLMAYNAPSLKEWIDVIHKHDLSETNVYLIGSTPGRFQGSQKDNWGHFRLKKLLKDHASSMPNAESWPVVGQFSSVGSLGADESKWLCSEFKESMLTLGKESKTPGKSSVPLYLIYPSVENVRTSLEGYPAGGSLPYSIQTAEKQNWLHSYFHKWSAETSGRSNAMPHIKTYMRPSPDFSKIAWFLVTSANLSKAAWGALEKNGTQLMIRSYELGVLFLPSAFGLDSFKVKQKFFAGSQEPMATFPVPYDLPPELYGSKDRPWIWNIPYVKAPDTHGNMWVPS
Chain of DNA repair nuclease/redox regulator APEX1 (Homo sapiens) (P27695 whole entry, looked up): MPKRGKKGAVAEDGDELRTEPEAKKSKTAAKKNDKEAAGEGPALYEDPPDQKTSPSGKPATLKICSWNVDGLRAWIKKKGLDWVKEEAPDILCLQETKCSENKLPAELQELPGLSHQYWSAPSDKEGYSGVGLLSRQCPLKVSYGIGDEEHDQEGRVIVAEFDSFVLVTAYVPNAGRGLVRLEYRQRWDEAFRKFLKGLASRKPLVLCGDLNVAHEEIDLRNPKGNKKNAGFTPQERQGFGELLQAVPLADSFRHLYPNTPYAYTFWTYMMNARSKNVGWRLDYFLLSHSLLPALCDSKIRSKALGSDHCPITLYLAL
Chain of DNA polymerase eta (Homo sapiens) (Q9Y253 whole entry, looked up): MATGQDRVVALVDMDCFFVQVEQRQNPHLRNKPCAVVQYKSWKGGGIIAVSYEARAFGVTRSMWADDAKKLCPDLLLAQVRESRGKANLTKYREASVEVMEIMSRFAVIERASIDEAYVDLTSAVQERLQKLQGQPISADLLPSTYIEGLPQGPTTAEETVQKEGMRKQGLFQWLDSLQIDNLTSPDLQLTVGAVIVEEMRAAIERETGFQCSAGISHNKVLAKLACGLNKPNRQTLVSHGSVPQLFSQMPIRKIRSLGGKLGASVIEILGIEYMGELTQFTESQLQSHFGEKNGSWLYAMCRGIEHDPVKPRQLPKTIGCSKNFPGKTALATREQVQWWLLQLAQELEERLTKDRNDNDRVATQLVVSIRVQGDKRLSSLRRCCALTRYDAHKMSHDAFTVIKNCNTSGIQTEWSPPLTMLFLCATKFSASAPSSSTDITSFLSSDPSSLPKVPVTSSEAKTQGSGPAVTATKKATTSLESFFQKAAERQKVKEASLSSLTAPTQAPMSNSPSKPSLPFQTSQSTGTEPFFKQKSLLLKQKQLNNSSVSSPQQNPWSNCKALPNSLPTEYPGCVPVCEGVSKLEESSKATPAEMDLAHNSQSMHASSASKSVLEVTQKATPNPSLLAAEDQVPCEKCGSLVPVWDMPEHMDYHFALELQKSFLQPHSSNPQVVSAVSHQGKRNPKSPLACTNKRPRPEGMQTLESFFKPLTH
Chain of Phosphoglycerate kinase, glycosomal (Trypanosoma brucei brucei) (P07378 whole entry, looked up): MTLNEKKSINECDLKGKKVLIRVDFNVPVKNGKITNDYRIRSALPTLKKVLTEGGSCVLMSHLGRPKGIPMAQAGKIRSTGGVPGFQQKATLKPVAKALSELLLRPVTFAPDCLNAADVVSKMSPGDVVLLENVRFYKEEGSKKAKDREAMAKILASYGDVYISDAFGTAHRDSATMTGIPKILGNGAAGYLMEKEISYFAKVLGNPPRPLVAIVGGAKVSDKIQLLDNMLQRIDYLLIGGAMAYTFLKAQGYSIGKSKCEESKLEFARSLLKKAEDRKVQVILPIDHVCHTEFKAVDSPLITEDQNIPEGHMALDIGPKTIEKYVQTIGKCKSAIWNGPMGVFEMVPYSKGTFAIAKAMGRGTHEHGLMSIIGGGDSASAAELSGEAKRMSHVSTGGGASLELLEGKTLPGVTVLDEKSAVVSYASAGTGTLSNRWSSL
Chain of Glucocorticoid receptor (Homo sapiens) (P04150 whole entry, looked up): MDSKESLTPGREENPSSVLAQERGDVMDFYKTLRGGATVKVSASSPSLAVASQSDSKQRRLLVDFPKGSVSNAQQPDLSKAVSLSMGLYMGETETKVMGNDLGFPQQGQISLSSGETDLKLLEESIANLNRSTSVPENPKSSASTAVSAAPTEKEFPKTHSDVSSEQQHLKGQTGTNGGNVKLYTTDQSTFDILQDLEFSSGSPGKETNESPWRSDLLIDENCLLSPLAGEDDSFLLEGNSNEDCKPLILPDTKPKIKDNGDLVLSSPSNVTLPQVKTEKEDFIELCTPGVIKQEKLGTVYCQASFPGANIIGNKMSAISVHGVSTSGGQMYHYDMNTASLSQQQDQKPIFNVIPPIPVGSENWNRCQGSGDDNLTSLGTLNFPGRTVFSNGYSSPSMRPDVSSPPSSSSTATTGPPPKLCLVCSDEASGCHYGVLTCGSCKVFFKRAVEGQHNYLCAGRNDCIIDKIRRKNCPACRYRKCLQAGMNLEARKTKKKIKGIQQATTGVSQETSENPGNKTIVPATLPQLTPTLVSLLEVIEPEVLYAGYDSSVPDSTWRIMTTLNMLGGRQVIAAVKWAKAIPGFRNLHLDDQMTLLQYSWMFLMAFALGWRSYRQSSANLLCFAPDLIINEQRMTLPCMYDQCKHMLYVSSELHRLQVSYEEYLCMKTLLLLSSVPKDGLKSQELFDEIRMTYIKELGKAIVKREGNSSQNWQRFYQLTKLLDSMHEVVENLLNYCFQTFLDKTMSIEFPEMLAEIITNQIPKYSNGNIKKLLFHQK

CCN(CC)C(=O)CC(c1ccc2c(c1)OCO2)c1c(O)cc(OC)cc1OC (centres undefined)
inactive: Potency [1] | Potency [2] | outcome [3] | outcome [4] | Potency [5]

CNc1oc(-c2cccs2)nc1C#N
inactive: activity change, negative = inhibition [6] 3.62% [at 17.2 µM] | activity change, negative = inhibition [7] 11.4% [at 17.2 µM] | activity, negative = inhibition [8] -2.1% [at 17.2 µM] | Potency [9] > 20.6 µM | Potency [1]

COC(=N)c1nc2ccc3ncnc(Nc4ccc(F)cc4Br)c3c2s1
inactive: Potency [1] | Potency [10]

CCN(CC)CCCC(C)n1c(-c2ccccc2)nc2c(NCCO)nc(C)nc21 (centres undefined)
inactive: outcome [11] | Potency [12] | Potency [1]

Fc1ccc(CSc2nc3ncc(Br)cc3[nH]2)cc1
active: Potency [13] 56.2 µM
inactive: Potency [1]

Cc1ccccc1NC(=O)CN1C(=O)N/C(=C\c2cccn2-c2cccc(C(=O)O)c2)C1=O
inactive: outcome [16] | outcome [20] | Potency [1]
active: Potency [14] 28.2 µM | Potency [13] 1.78 µM | Potency [15] 1.5 µM | Potency [17] 5.8 µM | Potency [18] 16.8 µM | Potency [19] 6.07 µM | Potency [21] 2.99 µM | Potency [22] 16.9 µM | Potency [23] 7.64 µM

— PubChem BioAssay (NCATS)
